Among the test systems are HCT-15 colon; SNB-75 CNS; SNB-19 CNS; U251 CNS; PC-3 prostate; SK-MEL-5 melanoma; UACC-62 melanoma; LOX IMVI melanoma; SK-MEL-28 melanoma; SN12C renal; UO-31 renal; TK-10 renal; ACHN renal; CAKI-1 renal; A498 renal; CCRF-CEM leukemia; MOLT-4 leukemia; SK-MEL-2 melanoma; EKVX NSCLC.
What all share (assay): NCI-60 one-dose screen, 48 h (100 = growth as untreated, 0 = no growth, -100 = all killed)
Common to all, as to details: 10 µM unless noted

Compounds without any hit were thinned out: in the full panel of roughly 83,000, 20% have a hit.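 Treatment: one concentration, 48 hours, 96-well format. Scoring: percent growth, with anything below 10 considered active.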 Values without a mark were called inactive. The source made the active and inactive calls.

In the case of `COc1ccc(C(=O)/C=C/c2c(Cl)c3c(c(OC)c2Cl)OCC(=O)N3)cc1`, the growth with HCT-15 colon is 20.1%; in the assay on SNB-75 CNS, 37%; with SNB-19 CNS it was 59.6%; with U251 CNS, 17%; in the assay on PC-3 prostate it was 52.1%; in the assay on SK-MEL-5 melanoma it was 21.2%. Besides, the growth in the assay with UACC-62 melanoma is 46.7%; in the assay on LOX IMVI melanoma it was -36.1% (active); in the assay with SK-MEL-28 melanoma, 48.2%; with SN12C renal, 27.8%; in the assay on UO-31 renal it was 56.7%; in the assay with TK-10 renal, 57.3%. Moreover, the growth with ACHN renal is 41.8%; with CAKI-1 renal, 20.2%; with A498 renal, 83.5%; in the assay with CCRF-CEM leukemia it was 5.04% (active); in the assay with MOLT-4 leukemia it was 0.538% (active).

Consider `CC(=O)OCC1OC(OC2=C(CC=C(Cl)Cl)C(=O)c3ccccc3C2=O)C(OC(C)=O)C(OC(C)=O)C1OC(C)=O` (stereo not drawn), for which the growth is 56.9% in the assay with HCT-15 colon; 71.1% with SNB-75 CNS; 99.3% in the assay on SNB-19 CNS; 47.4% in the assay on PC-3 prostate; 66.3% in the assay with SK-MEL-5 melanoma; 86.1% in the assay with UACC-62 melanoma. Further, the growth was 39.9% with LOX IMVI melanoma; 91.4% with SK-MEL-28 melanoma; 61.3% in the assay on SK-MEL-2 melanoma; 85.8% in the assay on SN12C renal; 69.3% in the assay on UO-31 renal; 117% in the assay on TK-10 renal. Further, the growth was 59.9% in the assay with ACHN renal, 75.4% in the assay on A498 renal, -19.3% (active) in the assay with CCRF-CEM leukemia and -21.1% (active) in the assay on MOLT-4 leukemia.

As to `CCCCCn1cnc2c(=S)nc[nH]c21`, the growth in the assay with HCT-15 colon is 107%; with SNB-75 CNS, 90.2%; in the assay with U251 CNS, 110%; with PC-3 prostate it was 98%; in the assay on SK-MEL-5 melanoma, 93.5%; with UACC-62 melanoma, 109%. Further, the growth in the assay on LOX IMVI melanoma is 107%; in the assay on SK-MEL-28 melanoma, 106%; with SK-MEL-2 melanoma it was 121%; in the assay with EKVX NSCLC it was 108%; in the assay on SN12C renal, 117%; with UO-31 renal it was 99.1%. The growth with TK-10 renal is 116%; in the assay with ACHN renal it was 109%; in the assay on CAKI-1 renal it was 115%; in the assay on A498 renal, 107%; in the assay on CCRF-CEM leukemia it was 97.1%; in the assay with MOLT-4 leukemia, 104%.

Regarding `CN1CCN(c2ccc3nc(-c4ccc5nc(-c6ccc(OCCC(C)(C)C)cc6)[nH]c5c4)[nH]c3c2)CC1`, the growth in the assay with HCT-15 colon is 56.3%; in the assay with SNB-75 CNS, 90.1%; in the assay with SNB-19 CNS, -67.6% (active); in the assay on PC-3 prostate it was -72.6% (active); in the assay with SK-MEL-5 melanoma, 80.2%; with UACC-62 melanoma it was 88.1%. In addition, the growth in the assay with LOX IMVI melanoma was -73.7% (active); in the assay on SK-MEL-28 melanoma, -59.2% (active); with SK-MEL-2 melanoma, 5.57% (active); in the assay with EKVX NSCLC it was 52.8%; in the assay on SN12C renal it was 75.4%; with UO-31 renal it was 85.3%. In addition, the growth in the assay with TK-10 renal was 89.9%; in the assay on ACHN renal, 64.4%; in the assay on CAKI-1 renal, 65.4%; in the assay with A498 renal it was 88.6%; with CCRF-CEM leukemia it was -50% (active); in the assay on MOLT-4 leukemia, -41.2% (active).

In the case of `CN1CCN(Cc2ccc(NC(=O)c3[nH]ncc3Nc3ncnc4c3CCC4)cc2)CC1`, the growth with HCT-15 colon was 13.7%; in the assay with SNB-75 CNS, -22.6% (active); in the assay on U251 CNS, 15.4%; in the assay on PC-3 prostate it was 9.21% (active); in the assay with SK-MEL-5 melanoma it was 9.53% (active); with UACC-62 melanoma, 9.97% (active). For the same molecule, the growth was 7.49% (active) in the assay on LOX IMVI melanoma; 5.62% (active) in the assay on SK-MEL-28 melanoma; 13.6% in the assay with SK-MEL-2 melanoma; 26% in the assay with EKVX NSCLC; 6.07% (active) in the assay with SN12C renal; 6.53% (active) with UO-31 renal. Besides, the growth in the assay on TK-10 renal is 2.4% (active); in the assay on ACHN renal it was -10.8% (active); in the assay with CAKI-1 renal, 9.41% (active); in the assay on A498 renal it was -21.7% (active); in the assay on CCRF-CEM leukemia, 11.1%; in the assay on MOLT-4 leukemia, -2.96% (active).

`COc1ccc(-c2cc(C(=O)N=Nc3c(O)[nH]c4ccccc34)no2)cc1`: the growth with HCT-15 colon was 104%; in the assay on SNB-75 CNS, 66.5%; in the assay with SNB-19 CNS, 91.5%; in the assay with PC-3 prostate, 97.5%; in the assay with SK-MEL-5 melanoma, 98.9%; in the assay on UACC-62 melanoma it was 100%. In addition, the growth in the assay with SK-MEL-28 melanoma was 109%; in the assay with SK-MEL-2 melanoma, 97.9%; in the assay with EKVX NSCLC it was 97.4%; in the assay with SN12C renal it was 94.9%; in the assay on UO-31 renal it was 81.5%; in the assay with TK-10 renal it was 118%. Also, the growth was 107% with ACHN renal; 86% in the assay on CAKI-1 renal; 84.6% in the assay with A498 renal; 101% with CCRF-CEM leukemia; 106% with MOLT-4 leukemia.

Take `CC(C)c1c(C(=O)Nc2ccccc2)c(-c2ccccc2)c(-c2ccc(F)cc2)n1CC[C@@H]1CC=CC(=O)O1`: the growth with HCT-15 colon is -42.7% (active); in the assay on SNB-75 CNS it was -25% (active); in the assay on SNB-19 CNS, 14.2%; with PC-3 prostate, -39.2% (active); in the assay on SK-MEL-5 melanoma it was 21.7%; with UACC-62 melanoma it was 18.9%. The growth is -75.4% (active) with LOX IMVI melanoma; -57.1% (active) in the assay on SK-MEL-28 melanoma; -55.9% (active) in the assay with SK-MEL-2 melanoma; 34.4% in the assay with EKVX NSCLC; -15.5% (active) in the assay with SN12C renal; -75.9% (active) with UO-31 renal. Moreover, the growth was 28.5% with TK-10 renal; -27.8% (active) in the assay with ACHN renal; 4.73% (active) in the assay on CAKI-1 renal; 73.7% in the assay on A498 renal; -29.1% (active) with CCRF-CEM leukemia; -33.2% (active) with MOLT-4 leukemia.

Regarding `CCOC(=O)C12CCCC1=CC(=O)CC2` (stereo not drawn), the growth with HCT-15 colon was 106%; with SNB-75 CNS it was 89.1%; with SNB-19 CNS, 99.9%; in the assay on U251 CNS, 105%; in the assay with PC-3 prostate, 94.8%; with SK-MEL-5 melanoma it was 103%. Also, the growth in the assay on UACC-62 melanoma is 102%; in the assay with LOX IMVI melanoma it was 100%; in the assay with SK-MEL-28 melanoma it was 106%; in the assay with SK-MEL-2 melanoma it was 89.9%; in the assay on EKVX NSCLC, 111%; in the assay with SN12C renal it was 110%. The growth is 85.3% in the assay on UO-31 renal; 128% with TK-10 renal; 106% in the assay with ACHN renal; 103% in the assay with CAKI-1 renal; 110% in the assay on A498 renal; 95.7% in the assay on CCRF-CEM leukemia. Besides, in the assay on MOLT-4 leukemia, the growth was 94.6%.

As to `Cc1cc(=O)oc2cc(Oc3nc(-c4cccs4)cn4c(-c5cccs5)cnc34)ccc12`, the growth was 72.9% in the assay on HCT-15 colon; 35.6% in the assay with SNB-75 CNS; 47.5% with U251 CNS; 53% in the assay on PC-3 prostate; 42.5% in the assay on SK-MEL-5 melanoma; 71.1% in the assay with UACC-62 melanoma. The growth in the assay on LOX IMVI melanoma was 38.4%; with SK-MEL-28 melanoma it was 23.9%; in the assay on SK-MEL-2 melanoma it was 69%; in the assay on SN12C renal, 73.8%; with UO-31 renal, 60.3%; in the assay with TK-10 renal, 53.9%. Moreover, the growth was 57.3% with ACHN renal; 67.8% in the assay with CAKI-1 renal; 64.4% with A498 renal; 94.6% with CCRF-CEM leukemia; 78.7% in the assay with MOLT-4 leukemia.

The values above are taken from PubChem BioAssay (NCI).
